Screening results: PubChem BioAssay, several laboratories
An excerpt weighted towards active compounds, which were near 2.7% of everything screened.
rCAG RNA binder: molecules binding r(CAG) RNA repeats; r(CAG) RNA repeat, TO-PRO-1 dye displacement fluorescence; inhibition, % at 3 µM; 370,000 tested, 1.3% active; AID 651821;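 active = inhibition above the plate cutoff, the mean of all test compounds on that plate plus 3 SD, cut at about 35% in these data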;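 note: higher means more dye released from RNA so lower well fluorescence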
NadD inh: blocks S. aureus nicotinate mononucleotide adenylyltransferase; inhibition, % at 20 µM; 360,000 tested, 0.78% active; purified NadD enzyme, colorimetric absorbance read-out; in the data active = inhibition above about 26%
MsrA act: bovine methionine sulfoxide reductase A activation. purified bovine MsrA, absorbance read-out. 360,000 tested, 0.3% active. activation, % at 10.6 µM; in the data active = activation above about 7.5%
MsrA inhibitor: inhibits bovine methionine sulfoxide reductase A; purified bovine MsrA, absorbance read-out; inhibition, % at 15.5 µM; 360,000 tested, 0.75% active; in the data active = inhibition above about 4.5%
MsrA activ conf: confirmation of bovine methionine sulfoxide reductase A activators | purified bovine MsrA, absorbance read-out | AID 602270 | activation, % at 10.6 µM | shares compounds with MsrA act | 1,000 tested, 12% active; in the data active = activation above about 4%;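 note: enzyme coupled to thioredoxin and thioredoxin reductase with NADPH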
Of the large screens only hits and unclear results are named; the others gave an inactive call (follow-up assays come after a bar, where shown); ! = not active in a repeat.

CCOc1ccc2oc(C(=O)OCC(=O)N3C(C)CCCC3C)c(C)c2c1 (centres undefined)	MsrA act 8.7 | MsrA activ conf inactive
CN(C)S(=O)(=O)c1cccc(-n2sc3ccccc3c2=O)c1	MsrA act 7.7 | MsrA activ conf 8.9
Nc1ncnc2c1ncn2[C@@H]1O[C@H](CNCc2ccc(OCc3ccccc3)cc2)[C@@H](O)[C@H]1O	MsrA act 7.7 | MsrA activ conf 4.3
O=C(/C=C/c1ccccc1)c1ccc(NC2=NCCCS2)cc1	none
Cc1nnc2c3ccccc3ccn12	none
COc1ccc(-c2c(Sc3ccccc3)c3cc(-c4ccc(OC)c(F)c4)ccc3n2C)cc1	none
CN(CCCC1CCCC1)C(=O)c1cc(COc2ccc(F)cc2F)on1	MsrA act 9.1 | MsrA activ conf inactive
O=C(NCc1ccccc1)OC1CC2CC1[C@H]1CCCCN1C2=O (some centres undefined)	none
NS(=O)(=O)c1cc(C(=O)OCC(=O)Nc2ccc(Cl)cc2[N+](=O)[O-])ccc1Cl	none
Cc1ccc(S(=O)(=O)N2CCC(C(=O)OCC(=O)N3CCc4ccccc43)CC2)cc1	MsrA act 8.4 | MsrA activ conf inactive
O=C(NC1CC1)C1=C[C@@H](c2ccc(C(F)(F)F)cc2)C[C@@H](OCc2ccc(CO)cc2)O1	MsrA act 8.1 | MsrA activ conf inactive
CC(=O)Nc1ccc2c(=O)n(-c3ccccc3)sc2c1	MsrA act 7.7 | MsrA activ conf inactive
CC(C)(C)c1ccc(OCCC(=O)NCC(c2cccs2)N2CCOCC2)cc1 (centres undefined)	MsrA act 13 | MsrA activ conf inactive
O=C(Nc1ccc2c(c1)OCCO2)C1c2ccccc2OCC(=O)N1CCc1c[nH]c2ccccc12 (centres undefined)	MsrA act 8.0 | MsrA activ conf inactive
O=S(=O)(c1cc(Cl)ccc1Br)N1CCCCC1	none
CCCn1c(N)c(N(CCOC)C(=O)c2ccc(N3CCCC3=O)cc2)c(=O)[nH]c1=O	MsrA act 7.9 | MsrA activ conf inactive
C=C1CCC[C@]2(C)C[C@H]3OC(=O)C(CN(C)CC(OC)OC)[C@H]3CC12 (some centres undefined)	MsrA act 8.7 | MsrA activ conf inactive
FC(F)(F)c1cc(Oc2ccccc2)nc(-c2ccccn2)n1	MsrA act 9.7 | MsrA activ conf inactive
O=C1NC[C@H](Cc2ccccc2)N(CC2CCN(CCC34CC5CC(CC(C5)C3)C4)CC2)C1=O	none
O=C(COc1ccc2cc(Br)ccc2c1)N1CCOCC1	MsrA act 13 | MsrA activ conf inactive
CCCc1cc(C(=O)Cc2ccc(F)cc2)c(O)cc1O	MsrA act 22 | MsrA activ conf inactive
O=S(=O)(Nc1ccccc1Cl)c1ccc(NS(=O)(=O)c2cccs2)cc1	MsrA act 7.7 | MsrA activ conf inactive
COCCn1nnnc1CN1CCN(c2cccc(C(F)(F)F)c2)CC1	MsrA act 8.4 | MsrA activ conf inactive
CCOCCOC(=O)c1ccc(-n2cncn2)nc1	none
O=C(C1CC(=O)N(c2ccc3c(c2)OCCO3)C1)N1CCN(c2ccccc2)CC1 (centres undefined)	MsrA act 9.4 | MsrA activ conf inactive
S=C1NC2(CCCCC2)Cc2ccccc21	none
COC(=O)C1CCN(C(=O)COC(=O)c2cc(-c3ccccc3)nc3ccc(OC)cc23)CC1	none (no result: rCAG RNA binder, MsrA inhibitor)
O=c1c2ccccc2sn1-c1ccccc1	MsrA act 12 | MsrA activ conf 13
C/C=C/C=N\NC(=O)c1ccncc1	MsrA act 15 | MsrA activ conf inactive
Cc1ccc(-c2ccc(/C=C3/NC(=O)NC3=O)o2)cc1[N+](=O)[O-]	none
C=CCC(CC)C(=O)NC(=O)N1CCCc2ccccc21 (centres undefined)	MsrA act 11.6 | MsrA activ conf inactive
Nc1nc2cc(Cl)c(Br)cc2o1	none
C=CCNC(=O)c1ccccc1NC(=O)c1ccccc1C	MsrA act 8.6 | MsrA activ conf inactive
COc1cc2nc(SCc3ccc(Cl)cc3Cl)n(Cc3cccs3)c(=N)c2cc1OC	none
COc1ccccc1OCc1ccc(C(=O)Nc2ccccc2)cc1	MsrA act 12 | MsrA activ conf inactive
COc1ccccc1Nc1n[nH]c(=S)s1	MsrA act 8.9 | MsrA activ conf inactive
Cc1ccccc1N=C1NC(=O)/C(=C/c2cccn2C)S1	MsrA act 8.1 | MsrA activ conf inactive
CCOC(=O)c1ccccc1NC(=O)CSc1nnc(COc2ccccc2C)n1C	MsrA act 9.0 | MsrA activ conf inactive
CCCCCC(=O)Nc1cccc(S(=O)(=O)NC2=NCCC2)c1	none
CCN(CC)c1ccc(C=Nc2ccccc2)c(O)c1	none
CCOc1ccc(NC(=O)CSCc2cnn(-c3ccccc3)c2-n2cccc2)cc1	MsrA act 8.8 | MsrA activ conf inactive
Cc1ccc(N=C2NC(=O)/C(=C\c3cccs3)S2)cc1C	none
c1cc(SSc2ccncc2)ccn1	MsrA act 10.2 | MsrA activ conf inactive
COc1ccc(S(=O)(=O)N2CCN(C(=S)NC3CCCCC3)CC2)cc1	MsrA act 8.0 | MsrA activ conf inactive
CCOc1ccc(-c2nc(-c3ccc(OC)cc3)no2)cc1OCC	MsrA act 7.9 | MsrA activ conf inactive
COc1ccccc1/C=C1\SC(N2CCC(C)CC2)=NC1=O	none
Oc1ccc(/C=N/N=C(c2ccccc2)c2ccccc2)c(O)c1O	none
O=S(=O)(Nc1ncnc2sc3c(c12)CCC3)c1cc(F)ccc1F	none
Cc1ccc(C(=O)ON=C2CCN(S(=O)(=O)c3ccccc3)CC2)cc1	MsrA act 7.7 | MsrA activ conf inactive
CC(C)COc1ccc(C/C(N)=N/n2cnnc2)cc1	MsrA act 8.0 | MsrA activ conf inactive
Nc1ccccc1SSc1ccccc1N	MsrA act 11.2 | MsrA activ conf inactive
O=C1C(=O)c2cccnc2-c2ncccc21	NadD inh 39.7, MsrA act 95.0 | MsrA activ conf 76.0
C=CCN=C1NC(CCc2ccccc2)C(C(=O)OC)=C(C)N1Cc1ccccc1C(F)(F)F (centres undefined)	none (no result: NadD inh, MsrA act)
Cc1ccc[n+](-c2[nH]c(=O)sc2/C=N/N=C(\[O-])c2cccnc2)c1	none
O=C(Nc1ccc2cn[nH]c2c1)c1c(Cl)cccc1Cl	none
O=c1c2ccccc2sn1-c1cccc(Cl)c1	MsrA act 12 | MsrA activ conf 5.8
O=C(O)COc1ccc(Br)cc1C(c1c(C(=O)O)[nH]c2ccccc12)c1c(C(=O)O)[nH]c2ccccc12	none (no result: rCAG RNA binder, MsrA inhibitor)
COc1ccc(CCN2C(=O)CCC3=C2CCCC3=O)cc1OC	none (no result: rCAG RNA binder, MsrA inhibitor)
Cc1ccc(S(=O)(=O)NCC(=O)NCC2CCCCC2)cc1C	none
CCOC(=O)C(Oc1ccc2c(-c3ccccc3)cc(=O)oc2c1C)c1ccccc1 (centres undefined)	MsrA act 8.0 | MsrA activ conf inactive
Cc1ccc2c(CN(C)Cc3ccc(Cl)cc3Cl)cc(=O)oc2c1	none
NC(=O)N/N=C/C=C/c1ccccc1	none
